# Data from PubChem BioAssay (NCI).
# Compounds without any hit were thinned out: in the full panel of roughly 83,000, 20% have a hit.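 Treatment: one concentration, 48 hours, 96-well format. Scoring: percent growth, with anything below 10 considered active.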 Values without a mark were called inactive. Active and inactive are the calls of the source.
# Tested on: HL-60(TB) leukemia
# Assay: NCI-60 one-dose screen, 48 h (100 = growth as untreated, 0 = no growth, -100 = all killed)
# Conditions: 10 µM unless noted
row,Structure (SMILES),growth
1,Nc1c(C(=O)Nc2cccc3c2OCCO3)sc2nc3c(cc12)CN(Cc1ccccc1)CC3,19.1%
2,COC(=O)[C@H](C)NC(=O)c1ccc(NC(=O)c2[nH]c(C)c(Cl)c2Cl)c(OCCN)c1,95.2%
3,O=C1/C(=C/c2ccccc2)CCc2nc3ccccc3c(/C=C/c3ccc(Cl)cc3)c21,83.2%
4,COc1cc(C(=O)NNC(=O)c2ccccc2O)cc(OC)c1OC,80.4%
5,O=C(CCN1CCCC1)c1ccc([N+](=O)[O-])cc1,-21.1% (active)
6,O=[N+]([O-])c1ccc2nc3c4ccccc4c4ccccc4c3nc2c1,77.2%
7,CC(Br)C(Br)c1cc2c(cc1Br)OCO2 (stereo not given),97%
8,CC(C)c1ccc(Cc2cnc(NC(=O)c3cc(Br)cs3)s2)cc1,-24% (active)
9,CCCCCCNCc1cc(C(C)(C)C)cc(CNCCCCCC)c1O,-45.1% (active)
10,CCCOc1ccc(/C=N/Nc2cc(C)nc3ccc(Cl)cc23)cc1,-48% (active)
11,O=C1CCCCN1CCCCC#Cc1ccccc1C#Cc1ccc([N+](=O)[O-])cc1,-25.7% (active)
12,Cc1nc2c3c(ncn2n1)Oc1c(c(=O)[nH]c2ccccc12)C3c1ccc(Cl)cc1 (stereo not given),98%
13,COc1cccc(-c2nc3sccn3c2-c2ccnc(NCCNC(=O)Nc3cccc(C(F)(F)F)c3)n2)c1,62.8%
14,COc1ccc(CCl)c(C)c1OC,99%
15,COc1ccc2[nH]c(C(=O)N3CCN(C(=O)OCc4ccc5c(Br)cc(Br)c(O)c5n4)CC3)cc2c1,-42.1% (active)
16,CCN(CC)CC(C)(C)C(=O)/C=C/c1ccccc1,26.2%
17,COc1ccc(NC2=C(Sc3nc(C)cc(C)n3)C(=O)N(Cc3ccccc3)C2=O)cc1Cl,58.8% [30 µM]
18,CCCNc1nc2ccccc2c2c1S(=O)(=O)c1ccc(Cl)cc1C2=O,-14.1% (active)
19,O=C(NCCc1ccccn1)OCc1nc2nc(Cl)nc(N3CCOCC3)c2[nH]1,-47.6% (active)
20,C#CCOC(=O)C(N)CS (stereo not given),120%

row,Structure (SMILES),growth
1,O=C(Nc1nc2ccc(F)cc2s1)c1cccnc1Nc1ccc(Cl)cc1Cl,26.5%
2,OC(COc1ccccc1Cl)CN1CCN(c2ccc(Cl)cc2)CC1 (stereo not given),109%
3,COc1ccc2nc3c(n2c1)C(=O)C(=O)c1ccccc1-3,-48.9% (active)
4,CNC(=O)OC1C(O[C@H]2C[C@H]3[C@@H]4CC=C5C[C@@H](O)CC[C@]5(C)[C@H]4CC[C@]3(C)[C@H]2[C@H](C)C(=O)CCC(C)C)OCC(O)C1OC1OCC(O)C(O)C1OC(=O)c1ccc(OC)cc1 (stereo not given in full),-12.1% (active)
5,COc1ccc(-c2cc(C(=O)N3N=C(c4ccc(N)cc4)CC3c3ccc(OC)cc3)c3cc(OC)ccc3n2)cc1 (stereo not given),-7.72% (active)
6,N#C/C(=C\c1cccc2cnccc12)n1nnc2cccc(F)c21,1.65% (active)
7,COc1cc(C(=O)/C(C)=C/c2c[nH]c3ccccc23)cc(OC)c1OC,-9.27% (active)
8,COc1ccccc1C(=O)O/N=C(\N)Cc1cccc2ccccc12,96.3%
9,CN(C)c1ccc2nc3ccc(=N)cc-3sc2c1,-28.5% (active)
10,Nc1ccccc1-c1ccc([N+](=O)[O-])cc1,14.2%
11,O=c1cc(C(F)(F)F)c2cc(-c3cc4ccccc4c(=O)o3)c(O)cc2o1,38.3%
12,C#CCO[C@H]1CC[C@H](OCC#C)[C@@H]2[C@H]1[C@H]1C[C@@H]3[C@@]4(C)CCC[C@@](C)(C(=O)OC)[C@@H]4CC[C@@]23C=C1C(C)C,78.1%
13,Cc1cc2nc3c4cc([N+](=O)[O-])cc([N+](=O)[O-])c4n(CCN(C)C)c3nc2cc1C,98.2%
14,CCC(C)CC(C)C(=O)c1c(O)ccn(O)c1=O (stereo not given),-0.418% (active)
15,COc1ccccc1NC(=O)c1cc2cc(Br)ccc2cc1O,-33.7% (active)
16,COc1ccc(-c2nc(-c3nc4ccc(OC)cc4[nH]3)cc3c2[nH]c2ccccc23)cc1,34.7%
17,O=c1cc(-c2ccccc2)[nH]c2ncc(-c3ccc(F)cc3)n12,18.9%
18,O=S(=O)(NCCNc1cc(-c2c(-c3cccc(O)c3)nc3sccn23)ccn1)c1ccc(Br)cc1,77.6%
19,COc1cccc(C(=O)NNc2nc(Cl)nc(Cl)n2)c1,96.2%
20,C=C1C(=O)O[C@H]2[C@H]1CC/C(COC(=O)NCc1ccc(Cn3c(=O)sn(-c4ccc(Cl)cc4)c3=O)cc1)=C\CC[C@@]1(C)O[C@@H]21,-11.4% (active)
